Laboratory results reported in PubChem BioAssay (Tox21).
Records with an inconclusive call do not appear. Calls of active or inactive are those of the source. Calls come from the whole dose curve; as a rule, active = well fitted curve in the direction sought with a large enough effect in the repeat runs; inconclusive = weak or mixed curves; inactive = no such curve, though single readings can be large; an effect the other way counts as inactive or inconclusive.

How the values were obtained:
[1] = Caspase-3/7 induction in HepG2 cells by small molecules, qHTS assay (AID 1346978); note: nearly all actives have a fitted effect of over 15% in size; note: potency is the fitted concentration of half-maximal effect
Procedure, shortened: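 Wild-type HepG2 cells (2,000/well) were settled 5 h at 37 C, 5% CO2, then exposed to compounds in DMSO for 17 h. Caspase-3/7 activity was read by luminescence 30 min after adding Caspase-Glo 3/7 reagent at room temperature.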

[2] = Caspase-3/7 induction in CHO-K1 cells by small molecules, qHTS assay (AID 1346980); note: nearly all actives have a fitted effect of over 15% in size
Procedure, shortened: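 Wild-type cells were seeded at 1,500 per well and settled 5 hr at 37 C, 5% CO2, then exposed to DMSO-dissolved compounds for 17 hr. Caspase-Glo 3/7 reagent was added, and luminescence was read after 30min at room temperature.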

[3] = biological target: Nuclear receptor subfamily 1 group I member 2 (Homo sapiens) (UniProt O75469); experiment: Human pregnane X receptor (PXR) small molecule agonists, qHTS assay (AID 1346982); note: nearly all actives have a fitted effect of over 35% in size; note: potency is the fitted concentration of half-maximal effect
Procedure, shortened: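 Reporter HepG2 cells expressing PXR-Luc are cultured in charcoal-stripped FBS (5%), treated with compounds for 24 hr at 37 C, and assayed by ONE-Glo luminescence after 30 min at room temperature.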

[4] = biological target: Cytochrome P450 2C19 (Homo sapiens) (UniProt P33261); experiment: Cytochrome P450 Family 2 Subfamily C Member 19 (CYP2C19) small molecule antagonists: luciferase reporter qHTS assay (AID 1671197); note: nearly all actives have a fitted effect of over 65% in size; note: potency is the fitted concentration of half-maximal effect
Procedure, shortened: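 P450-Glo CYP2C19 screening system; proluciferin substrate; DMSO compound stocks; 10 min RT preincubation; NADPH regeneration, 1 h at 37C; luciferin detection reagent, 20 min RT; luminescence as RLU.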

[5] = biological target: Cytochrome P450 2C9 (Homo sapiens) (UniProt P11712); experiment: Cytochrome P450 Family 2 Subfamily C Member 9 (CYP2C9) small molecule antagonists: luciferase reporter qHTS assay (AID 1671198); note: nearly all actives have a fitted effect of over 50% in size; note: potency is the fitted concentration of half-maximal effect
Procedure, shortened: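 CYP2C9 activity was measured with a P450-Glo proluciferin substrate. Enzyme–substrate mix was held with compound for 10 min at room temperature, then NADPH regeneration solution was added for 1 h at 37C. Luciferin product was read as luminescence.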

[6] = biological target: Cytochrome P450 1A2 (Homo sapiens) (UniProt P05177); experiment: Cytochrome P450 Family 1 Subfamily A Member 2 (CYP1A2) small molecule antagonists: luciferase reporter qHTS assay (AID 1671199); note: nearly all actives have a fitted effect of over 50% in size; note: potency is the fitted concentration of half-maximal effect
Procedure, shortened: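 Steps: enzyme-substrate mix dispensed; test compounds and furafylline control pinned in; 10 min room temperature; NADPH regeneration solution added, 1 h; reaction stopped with luciferin detection reagent; luminescence read after 20 min.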

[7] = biological target: Voltage-gated inwardly rectifying potassium channel KCNH2 (Homo sapiens) (UniProt Q12809); experiment: Human Ether-a-go-go-Related Gene (hERG) channel small molecule antagonists: fluorescence cell-based qHTS assay (AID 1671200); note: nearly all actives have a fitted effect of over 50% in size; note: potency is the fitted concentration of half-maximal effect
Procedure, shortened: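 Measured: Tl+ flux via fluorescence (480/540 nm) in hERG-expressing U2OS cells after 1 h dye loading at room temperature.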

[8] = biological target: Cytochrome P450 3A4 (Homo sapiens) (UniProt P08684); experiment: Cytochrome P450 Family 3 Subfamily A Member 4 (CYP3A4) small molecule antagonists: luciferase reporter qHTS assay (AID 1671201); note: nearly all actives have a fitted effect of over 50% in size; note: potency is the fitted concentration of half-maximal effect
Procedure, shortened: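 Setup: enzyme-substrate mix, compound pin transfer, 10 min RT. Reaction: NADPH regeneration solution, 1 h RT. Readout: detection reagent stops turnover, luminescence measured after 20 min, expressed in relative luminescence units.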

[9] = Caspase-3/7 induction in CHO-K1 cells by small molecules, qHTS cell viability counter screen (AID 1346979); note: nearly all actives have a fitted effect of over 35% in size; note: potency is the fitted concentration of half-maximal effect
Procedure, shortened: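 To flag cytotoxic compounds, treated CHO-K1 wild-type cells were given CellTiter-Fluor at 16hr and read fluorescently after 1hr at 37C; the caspase-3/7 luminescence was measured in these same wells.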

[10] = Caspase-3/7 induction in HepG2 cells by small molecules, qHTS cell viability counter screen (AID 1346981); note: nearly all actives have a fitted effect of over 30% in size; note: potency is the fitted concentration of half-maximal effect
Procedure, shortened: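 In this quantitative HTS counter screen, compounds delivered in DMSO were left on unmodified HepG2 cells for 16 hr at 37 C. Viability was then determined fluorometrically with CellTiter-Fluor, in parallel with caspase-3/7 induction in the same wells.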

[11] = biological target: Nuclear receptor subfamily 1 group I member 2 (Homo sapiens) (UniProt O75469); experiment: CYP3A4 induction through human pregnane X receptor (PXR) by small molecules, qHTS assay (AID 1346984); note: nearly all actives have a fitted effect of over 40% in size; note: potency is the fitted concentration of half-maximal effect
Procedure, shortened: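 Induction measured in HepG2-based DPX-2 cells co-expressing human PXR and a CYP3A4 promoter-driven luciferase. After a 24-hour compound exposure, cells received CYP3A4 luciferin substrate at 3uM final for 3 hours, and light output was then recorded.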

[12] = biological target: Nuclear receptor subfamily 1 group I member 2 (Homo sapiens) (UniProt O75469); experiment: Human pregnane X receptor (PXR) activation by small molecules, qHTS assay (AID 1346985); note: nearly all actives have a fitted effect of over 40% in size; note: potency is the fitted concentration of half-maximal effect
Procedure, shortened: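 DPX-2 cells (HepG2 co-transfected with a PXR response element and a CYP3A4-promoter luciferase construct) were seeded at 2,000 per well, rested 5 hr at 37C, then exposed to DMSO-dissolved compounds for 24 hr. Activation was read as luciferase luminescence.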

[13] = biological target: Cytochrome P450 2D6 (Homo sapiens) (UniProt P10635); experiment: Cytochrome P450 Family 2 Subfamily D Member 6 (CYP2D6) small molecule antagonists: luciferase reporter qHTS assay (AID 1671196); note: nearly all actives have a fitted effect of over 50% in size; note: potency is the fitted concentration of half-maximal effect
Procedure, shortened: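 Test chemicals meet CYP2D6 plus proluciferin substrate (10 min, RT); NADPH regenerating solution then drives turnover for 1 h. Detection reagent halts the reaction; luminescence measured after 20 min.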

[14] = biological target: Nuclear receptor subfamily 1 group I member 2 (Rattus norvegicus) (UniProt Q9R1A7); experiment: Rat pregnane X receptor (rPXR) activation by small molecules, qHTS assay (AID 1346983); details: rPXR luciferase reporter cells, One-Glo luminescence, 24 h; max activation: active compounds read high; note: nearly all actives have a fitted effect of over 20% in size
Procedure, shortened: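 Cell-based rPXR luciferase reporter assay, 2,000 cells per well, rested 5hr at 37 C before compound addition in DMSO, then 24 hr at 37 C. One-Glo reagent was added and luminescence read after 30 min at room temperature.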
% is set by controls: 0 for no effect and ±100 for the full control effect.

Voltage-gated inwardly rectifying potassium channel KCNH2 (Homo sapiens), sequence (Q12809 whole entry, looked up): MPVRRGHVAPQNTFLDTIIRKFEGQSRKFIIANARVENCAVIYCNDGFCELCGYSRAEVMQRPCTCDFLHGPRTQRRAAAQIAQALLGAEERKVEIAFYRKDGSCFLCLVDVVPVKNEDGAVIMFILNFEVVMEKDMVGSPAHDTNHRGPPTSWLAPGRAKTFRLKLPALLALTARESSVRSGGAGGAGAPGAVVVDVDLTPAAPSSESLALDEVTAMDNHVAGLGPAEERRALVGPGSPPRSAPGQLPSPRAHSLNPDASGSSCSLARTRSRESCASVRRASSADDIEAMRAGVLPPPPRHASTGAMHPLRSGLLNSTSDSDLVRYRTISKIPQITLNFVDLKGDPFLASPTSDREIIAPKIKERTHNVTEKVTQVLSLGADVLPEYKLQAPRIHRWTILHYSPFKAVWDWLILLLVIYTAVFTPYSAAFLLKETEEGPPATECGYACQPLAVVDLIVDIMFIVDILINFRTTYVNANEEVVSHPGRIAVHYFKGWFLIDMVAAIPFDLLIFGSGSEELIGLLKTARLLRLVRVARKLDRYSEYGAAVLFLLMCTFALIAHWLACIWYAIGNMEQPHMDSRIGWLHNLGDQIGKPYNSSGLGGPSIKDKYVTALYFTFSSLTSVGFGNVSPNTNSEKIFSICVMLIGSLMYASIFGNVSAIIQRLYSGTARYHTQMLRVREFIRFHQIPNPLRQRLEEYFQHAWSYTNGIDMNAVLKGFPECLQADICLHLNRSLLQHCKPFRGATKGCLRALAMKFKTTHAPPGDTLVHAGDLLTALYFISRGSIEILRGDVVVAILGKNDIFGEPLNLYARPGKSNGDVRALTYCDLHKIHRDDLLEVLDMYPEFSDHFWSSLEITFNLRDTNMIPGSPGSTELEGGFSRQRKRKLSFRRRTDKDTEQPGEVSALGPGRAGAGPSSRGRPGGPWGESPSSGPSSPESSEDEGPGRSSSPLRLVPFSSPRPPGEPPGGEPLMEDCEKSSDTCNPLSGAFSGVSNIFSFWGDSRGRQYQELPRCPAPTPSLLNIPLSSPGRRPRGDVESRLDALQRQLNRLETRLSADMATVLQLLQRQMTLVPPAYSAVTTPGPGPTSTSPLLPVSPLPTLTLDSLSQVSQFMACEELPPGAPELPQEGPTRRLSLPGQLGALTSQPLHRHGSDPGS
Cytochrome P450 3A4 (Homo sapiens), sequence (P08684 whole entry, looked up): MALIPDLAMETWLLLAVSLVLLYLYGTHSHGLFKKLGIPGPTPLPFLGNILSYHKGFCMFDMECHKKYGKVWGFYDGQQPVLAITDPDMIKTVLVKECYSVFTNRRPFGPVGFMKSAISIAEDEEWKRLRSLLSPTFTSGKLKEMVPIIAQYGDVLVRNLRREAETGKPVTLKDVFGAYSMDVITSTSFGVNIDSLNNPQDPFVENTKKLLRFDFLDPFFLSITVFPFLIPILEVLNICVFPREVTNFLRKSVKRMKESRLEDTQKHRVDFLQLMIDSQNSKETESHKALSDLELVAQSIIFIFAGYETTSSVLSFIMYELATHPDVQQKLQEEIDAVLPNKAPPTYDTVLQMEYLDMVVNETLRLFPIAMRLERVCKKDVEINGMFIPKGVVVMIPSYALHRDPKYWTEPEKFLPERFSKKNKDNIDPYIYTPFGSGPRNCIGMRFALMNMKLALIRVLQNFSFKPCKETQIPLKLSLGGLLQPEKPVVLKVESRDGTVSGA
Nuclear receptor subfamily 1 group I member 2 (Homo sapiens), sequence (O75469 whole entry, looked up): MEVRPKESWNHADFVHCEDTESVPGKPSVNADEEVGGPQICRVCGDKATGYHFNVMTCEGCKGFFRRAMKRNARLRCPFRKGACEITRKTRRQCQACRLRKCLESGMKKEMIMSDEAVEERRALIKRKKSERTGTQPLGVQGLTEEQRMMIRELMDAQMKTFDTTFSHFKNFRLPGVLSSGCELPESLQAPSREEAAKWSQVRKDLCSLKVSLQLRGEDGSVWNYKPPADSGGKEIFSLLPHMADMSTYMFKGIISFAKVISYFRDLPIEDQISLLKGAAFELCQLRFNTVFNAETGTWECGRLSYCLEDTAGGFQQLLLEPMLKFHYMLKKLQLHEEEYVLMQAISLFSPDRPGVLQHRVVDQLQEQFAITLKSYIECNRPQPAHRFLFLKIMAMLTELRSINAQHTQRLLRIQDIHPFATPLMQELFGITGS
Cytochrome P450 2C9 (Homo sapiens), sequence (P11712 whole entry, looked up): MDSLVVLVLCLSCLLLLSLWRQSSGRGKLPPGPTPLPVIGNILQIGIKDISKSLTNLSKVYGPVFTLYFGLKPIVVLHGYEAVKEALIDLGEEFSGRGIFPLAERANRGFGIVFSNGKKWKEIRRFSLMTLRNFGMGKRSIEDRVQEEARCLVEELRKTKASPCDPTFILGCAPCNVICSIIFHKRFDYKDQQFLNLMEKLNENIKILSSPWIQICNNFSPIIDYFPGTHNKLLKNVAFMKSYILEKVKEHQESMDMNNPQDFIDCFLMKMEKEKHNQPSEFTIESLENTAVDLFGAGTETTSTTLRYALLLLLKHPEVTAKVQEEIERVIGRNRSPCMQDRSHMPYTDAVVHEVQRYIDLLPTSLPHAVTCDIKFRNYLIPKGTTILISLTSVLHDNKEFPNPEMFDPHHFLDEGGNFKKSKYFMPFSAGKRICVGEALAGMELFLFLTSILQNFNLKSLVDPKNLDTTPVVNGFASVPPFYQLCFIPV
Cytochrome P450 2C19 (Homo sapiens), sequence (P33261 whole entry, looked up): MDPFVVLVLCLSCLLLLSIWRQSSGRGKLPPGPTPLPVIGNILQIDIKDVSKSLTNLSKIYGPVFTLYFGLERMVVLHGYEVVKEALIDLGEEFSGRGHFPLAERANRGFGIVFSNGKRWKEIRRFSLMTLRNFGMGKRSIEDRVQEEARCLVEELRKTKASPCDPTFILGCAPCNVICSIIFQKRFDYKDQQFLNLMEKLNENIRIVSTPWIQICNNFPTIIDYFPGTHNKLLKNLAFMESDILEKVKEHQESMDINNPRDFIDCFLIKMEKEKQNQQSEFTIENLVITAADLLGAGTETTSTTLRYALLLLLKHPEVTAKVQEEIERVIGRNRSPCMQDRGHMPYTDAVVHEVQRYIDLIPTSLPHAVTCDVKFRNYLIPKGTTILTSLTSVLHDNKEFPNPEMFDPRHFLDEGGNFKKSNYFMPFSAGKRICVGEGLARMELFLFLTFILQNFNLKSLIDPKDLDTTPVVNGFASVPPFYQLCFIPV
Cytochrome P450 1A2 (Homo sapiens), sequence (P05177 whole entry, looked up): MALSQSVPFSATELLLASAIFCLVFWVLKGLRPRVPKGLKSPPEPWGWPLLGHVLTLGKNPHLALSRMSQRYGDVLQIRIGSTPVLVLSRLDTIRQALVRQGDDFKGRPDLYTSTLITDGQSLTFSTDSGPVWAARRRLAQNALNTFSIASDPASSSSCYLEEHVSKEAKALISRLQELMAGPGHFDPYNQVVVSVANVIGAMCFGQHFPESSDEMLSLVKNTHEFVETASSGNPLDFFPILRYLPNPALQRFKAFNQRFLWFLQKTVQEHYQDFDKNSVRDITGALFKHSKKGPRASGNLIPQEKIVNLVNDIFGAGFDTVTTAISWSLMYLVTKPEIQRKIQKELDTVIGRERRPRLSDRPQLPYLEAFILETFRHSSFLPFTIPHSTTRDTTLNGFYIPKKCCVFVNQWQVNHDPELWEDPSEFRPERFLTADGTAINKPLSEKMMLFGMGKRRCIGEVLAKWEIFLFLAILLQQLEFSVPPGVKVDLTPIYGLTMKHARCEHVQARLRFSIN
Cytochrome P450 2D6 (Homo sapiens), sequence (P10635 whole entry, looked up): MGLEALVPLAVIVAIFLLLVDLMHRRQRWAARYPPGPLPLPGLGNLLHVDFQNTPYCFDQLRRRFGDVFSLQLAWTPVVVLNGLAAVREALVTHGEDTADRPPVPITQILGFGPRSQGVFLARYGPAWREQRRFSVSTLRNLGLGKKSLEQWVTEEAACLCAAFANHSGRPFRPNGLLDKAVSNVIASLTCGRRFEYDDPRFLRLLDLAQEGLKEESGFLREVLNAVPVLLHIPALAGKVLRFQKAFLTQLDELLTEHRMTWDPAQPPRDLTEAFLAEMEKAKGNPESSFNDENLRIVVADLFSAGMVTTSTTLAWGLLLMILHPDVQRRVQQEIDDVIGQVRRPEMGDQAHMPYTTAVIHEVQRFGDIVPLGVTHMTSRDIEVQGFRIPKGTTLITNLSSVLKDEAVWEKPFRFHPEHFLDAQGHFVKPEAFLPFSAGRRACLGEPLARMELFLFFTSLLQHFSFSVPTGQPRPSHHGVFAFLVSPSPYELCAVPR
Nuclear receptor subfamily 1 group I member 2 (Rattus norvegicus), sequence (Q9R1A7 whole entry, looked up): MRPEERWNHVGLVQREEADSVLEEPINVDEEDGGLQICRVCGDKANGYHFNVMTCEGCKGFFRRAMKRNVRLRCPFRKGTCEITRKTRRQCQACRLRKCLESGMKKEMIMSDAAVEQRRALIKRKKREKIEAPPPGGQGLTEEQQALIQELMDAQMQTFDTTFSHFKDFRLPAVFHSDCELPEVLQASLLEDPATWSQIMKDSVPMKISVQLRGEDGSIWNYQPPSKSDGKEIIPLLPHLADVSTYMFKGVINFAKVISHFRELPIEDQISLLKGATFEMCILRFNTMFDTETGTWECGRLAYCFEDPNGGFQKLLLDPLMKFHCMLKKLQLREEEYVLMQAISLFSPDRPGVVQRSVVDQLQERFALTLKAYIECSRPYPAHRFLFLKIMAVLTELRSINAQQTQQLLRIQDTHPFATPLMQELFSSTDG

CCCCCCCC/C=C\CCCCCCCC(=O)OC(CO)CO
active: Potency [4] 71 µM | Potency [5] 20 µM | Potency [6] 71 µM | Potency [8] 17.8 µM
inactive: Potency [1] | outcome [2] | Potency [3] | Potency [7]

CCCCCCCCCCCCCCC[C@H](O)[C@@H](N)CO
inactive: Potency [9] | Potency [10] | Potency [3] | Potency [11] | Potency [12] | Potency [4] | Potency [5] | Potency [6] | Potency [7] | Potency [8]

O=C(CCCN1CCC(O)(c2ccc(Br)cc2)CC1)c1ccc(F)cc1
active: Potency [11] 11.2 µM | Potency [12] 11.2 µM | Potency [13] 2.45 µM | Potency [7] 0.239 µM
inactive: Potency [9] | outcome [2] | Potency [10] | Potency [4] | Potency [5] | Potency [6] | Potency [8]

Cc1ccc(S)cc1
inactive: Potency [1] | outcome [2] | Potency [3] | Potency [13] | Potency [7] | Potency [8]
active: Potency [4] 39.9 µM | Potency [5] 35.6 µM | Potency [6] 31.7 µM

CC(C)(O)c1ccccc1CC[C@@H](SCC1(CC(=O)O)CC1)c1cccc(/C=C/c2ccc3ccc(Cl)cc3n2)c1
inactive: Potency [1] | Potency [10] | Potency [3] | Potency [11] | Potency [4] | Potency [5] | Potency [6] | Potency [7] | Potency [8]

CC(=O)OCC(=O)[C@@]12OC(C)(C)O[C@@H]1C[C@H]1[C@@H]3C[C@H](F)C4=CC(=O)C=C[C@]4(C)[C@@]3(F)[C@@H](O)C[C@@]12C
inactive: Potency [1] | outcome [2] | Potency [10] | Potency [7]

Fc1ccccc1[C@@H](F)COC1CCC(Nc2ncnc3[nH]ncc23)CC1 (stereo partly drawn)
inactive: Potency [1] | outcome [2] | Potency [3] | Potency [6] | Potency [7] | Potency [8]
active: Potency [4] 79.6 µM | Potency [5] 31.7 µM

Brc1cc(-c2ccc(Br)c(Br)c2Br)cc(Br)c1Br
inactive: Potency [1] | Potency [10] | Potency [13] | Potency [5] | Potency [7] | Potency [8]
active: Potency [3] 30.2 µM | Potency [4] 39.3 µM

O=C(N[C@@H](c1ccccc1)[C@@H]1CCCCN1)c1cccc(C(F)(F)F)c1Cl
active: Potency [1] 54.5 µM | Potency [10] 61.1 µM | Potency [13] 1.26 µM | Potency [4] 17.8 µM | Potency [5] 63.3 µM | Potency [8] 1.59 µM
inactive: Potency [6]

O=C(CCCCCCC(=O)Nc1ccccc1)NO
active: Potency [1] 4.22 µM | Potency [3] 7.5 µM | Potency [4] 7.76 µM | Potency [6] 12.9 µM
inactive: Potency [11] | Potency [12] | Potency [7] | Potency [8]

CC(C)(C)CC(C)(C)c1ccc(OCCO)cc1
inactive: outcome [2] | max activation [14] -7.23% | Potency [12] | Potency [13] | Potency [6]
active: Potency [9] 54.2 µM | Potency [10] 48.3 µM | Potency [3] 15.3 µM | Potency [11] 3.55 µM | Potency [4] 79.2 µM | Potency [5] 31.5 µM

CC1=C(/C=C/C(C)=C\C=C\C(C)=C\C(=O)O)C(C)(C)CCC1
inactive: Potency [1] | outcome [2] | Potency [6]
active: Potency [3] 54.5 µM | Potency [4] 35.6 µM | Potency [8] 22.4 µM

Fc1c(F)c(F)c(Br)c(F)c1F
inactive: Potency [9] | Potency [10] | Potency [3] | Potency [13] | Potency [4] | Potency [5] | Potency [7]

CN1CCN(CCCN2c3ccccc3Sc3ccc(S(=O)(=O)N(C)C)cc32)CC1
inactive: max activation [14] 4.5% | Potency [12] | Potency [4] | Potency [6]
active: Potency [9] 26.6 µM | Potency [10] 29.8 µM | Potency [13] 15.5 µM | Potency [7] 5.35 µM

CCOC(=O)N1CCC(n2c(=O)[nH]c3cc(Cl)ccc32)CC1
active: Potency [4] 9.77 µM | Potency [5] 9.77 µM
inactive: Potency [1] | outcome [2] | Potency [3] | Potency [13] | Potency [7] | Potency [8]

Nc1ccc(Cl)cc1[N+](=O)[O-]
inactive: Potency [1] | Potency [4] | Potency [5] | Potency [7]
active: Potency [3] 60.5 µM | Potency [6] 9.93 µM
